Read-out in test [1]: Tissue plasminogen activator (tPA), PLAT (gene 5327)
Briefly: BSK_BE3C_tPA: BioMAP Diversity Plus: BE3C Assay for Tissue plasminogen activator (tPA) Biomarker Activity (AID 2283041).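 For outcome: tPA level quantified by ELISA one day after compound addition.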 The following applies: primary human bronchial epithelial cells; actives raise or lower the signal. The method in brief:
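ELISA read-out of tPA on human primary bronchial epithelial cells, 24 h post-dosing; bidirectional fit vs DMSO negative control/baseline.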

Read-out in test [2]: Interleukin-8 (IL8), CXCL8 (gene 3576)
The test can be described thus: BSK_CASM3C_IL8: BioMAP Diversity Plus: CASM3C Assay for Interleukin-8 (IL8) Biomarker Activity (AID 2283042).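 Note: IL-8 protein level quantified by ELISA.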 The following applies: primary human coronary artery smooth muscle cells; actives raise or lower the signal.

Read-out in test [3]: Human Leukocyte Antigen - DR isotype (HLADR), HLA-DRA (gene 3122)
The test can be described thus: BSK_CASM3C_HLADR: BioMAP Diversity Plus: CASM3C Assay for Human Leukocyte Antigen - DR isotype (HLADR) Biomarker Activity (AID 2283043).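 Note: cell-surface HLA-DR protein level quantified by ELISA.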 The following applies: primary human coronary artery smooth muscle cells; actives raise or lower the signal.

Read-out in test [4]: Macrophage colony-stimulating factor (MCSF), CSF1 (gene 1435)
The test can be described thus: BSK_CASM3C_MCSF: BioMAP Diversity Plus: CASM3C Assay for Macrophage colony-stimulating factor (MCSF) Biomarker Activity (AID 2283044).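 Note: M-CSF protein amount quantified by ELISA after 24 h exposure.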 The following applies: primary human coronary artery smooth muscle cells; actives raise or lower the signal.

Read-out in test [5]: Low-density lipoprotein receptor (LDLR), LDLR (gene 3949)
Briefly: BSK_CASM3C_LDLR: BioMAP Diversity Plus: CASM3C Assay for Low-density lipoprotein receptor (LDLR) Biomarker Activity (AID 2283045).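 Note: LDLR protein level on the cell surface quantified by ELISA.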 The following applies: primary human coronary artery smooth muscle cells; actives raise or lower the signal.

Read-out in test [6]: Monocyte Chemoattractant Protein-1 (MCP1), CCL2 (gene 6347)
Briefly: BSK_CASM3C_MCP1: BioMAP Diversity Plus: CASM3C Assay for Monocyte Chemoattractant Protein-1 (MCP1) Biomarker Activity (AID 2283046).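 Note: MCP-1 level quantified by ELISA 24 h after dosing.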 Particulars: primary human coronary artery smooth muscle cells; actives raise or lower the signal.

Test [7] is described as follows: BSK_CASM3C_Proliferation: Cell Proliferation Assessment in the BioMAP Diversity Plus: CASM3C Assay (AID 2283047).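 Note: sulforhodamine B total protein stain as relative cell number at 560 nm; sub-confluent cells exposed 48 h before staining; fitted both ways against DMSO so gain or loss of cell number.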 The following applies: primary human coronary artery smooth muscle cells.
Read-out in test [8]: Monokine induced gamma interferon (MIG), CXCL9 (gene 4283)
The test can be described thus: BSK_CASM3C_MIG: BioMAP Diversity Plus: CASM3C Assay for Monokine induced gamma interferon (MIG) Biomarker Activity (AID 2283048).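 Note: MIG protein level measured by ELISA.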 Particulars: primary human coronary artery smooth muscle cells; actives raise or lower the signal.

Read-out in test [9]: serum amyloid A (SAA), SAA1 (gene 6288)
The test can be described thus: BSK_CASM3C_SAA: BioMAP Diversity Plus: CASM3C Assay for serum amyloid A (SAA) Biomarker Activity (AID 2283049).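 Note: SAA protein level quantified by ELISA.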 The following applies: primary human coronary artery smooth muscle cells; actives raise or lower the signal.

A short description of test [10]: BSK_CASM3C_SRB: Viability Assessment in the BioMAP Diversity Plus: CASM3C Assay (AID 2283050).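 Note: total protein by SRB staining as cytotoxicity measure in parallel cultures; cells exposed to compound for 24 h.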 Particulars: primary human coronary artery smooth muscle cells.

Values joined by “and” are separate entries in the source; they are usually repeats but may differ in a detail not shown here. Equal entries are not always repeated. Active and inactive are the calls of the source. Rule for the calls: active = hit-call score of the fitted dose curve at least 0.9, where 1 is the maximum; inactive = score below 0.9.

One may read the AC50 as the concentration at which the activity in the assay is half-maximal. With `CC[C@H](C)[C@H]1O[C@]2(C=C[C@@H]1C)C[C@@H]1C[C@@H](C/C=C(\C)[C@@H](O[C@H]3C[C@H](OC)[C@@H](O[C@H]4C[C@H](OC)[C@@H](NC)[C@H](C)O4)[C@H](C)O3)[C@@H](C)/C=C/C=C3\CO[C@@H]4[C@H](O)C(C)=C[C@@H](C(=O)O1)[C@]34O)O2`, the outcome in test [1] and in test [5] was inactive. For the same compound, the AC50 in test [2] is 14.2 µM (active); in test [3], 12.6 µM (active); in test [4], 11.6 µM (active); in [6], 12.9 µM (active); in test [7], 5.53 µM (active); in test [8], 13.7 µM (active). The figures for the AC50 in test [9] and in test [10] were 9.71 µM (active) and 11.6 µM (active), respectively.

On to `Cc1nn(-c2cc(NS(C)(=O)=O)c(Cl)cc2Cl)c(=O)n1C(F)F`, for which the outcome in test [1], in test [2], in test [3], in test [4], in test [5] and in test [6] was inactive. Further, the outcome in [7], in [8], in [9] and in [10] was inactive.

As to `CNc1cnn(-c2cccc(C(F)(F)F)c2)c(=O)c1Cl`, the outcome in [1], in test [2], in [3], in [4], in test [5] and in [6] was inactive. Further, the outcome in test [7], in test [8], in test [9] and in test [10] was inactive.

Consider `COc1cccc(C(=O)NN(C(=O)c2cc(C)cc(C)c2)C(C)(C)C)c1C`, for which the outcome in [1], in [2], in [3], in test [4], in test [5] and in test [6] was inactive. Moreover, the outcome in [7], in test [8], in test [9] and in [10] was inactive.

Regarding `O=[N+]([O-])c1cc(C(F)(F)F)c(Cl)c([N+](=O)[O-])c1Nc1ncc(C(F)(F)F)cc1Cl`, the AC50 was 20 µM (active) in [1]; 4.49 µM (active) and 10.8 µM (active) in test [2]; 2.16 µM (active) and 10 µM (active) in test [3]; 1.72 µM (active) and 6.05 µM (active) in [4]; 4.23 µM (active) and 9.83 µM (active) in [6]; 2.28 µM (active) and 1.22 µM (active) in test [7]. For the same compound, the AC50 in test [8] is 3.98 µM (active) and 8.05 µM (active); in test [9] it was 3.5 µM (active) and 6.78 µM (active); in test [10], 2.04 µM (active) and 5.51 µM (active). Moreover, the outcome in test [5] was inactive.

For `CCOP(=O)(NC(C)C)Oc1ccc(SC)c(C)c1` (stereo not given), the outcome in test [1], in test [2], in test [3], in test [4], in test [5] and in test [6] was inactive. Also, the outcome in test [7], in [8], in test [9] and in test [10] was inactive.

In the case of `CCOP(=S)(OCC)Oc1ccc([N+](=O)[O-])cc1`, the result in [1], in test [2], in test [3], in test [4], in test [5] and in test [6] was inactive. The outcome in [7], in [8], in [9] and in test [10] was inactive.

Consider `CCc1cnc(C2=NC(C)(C(C)C)C(=O)N2)c(C(=O)O)c1` (stereo not given), for which the outcome in test [1], in [2], in test [3], in [4], in test [5] and in test [6] was inactive. The outcome in test [7], in test [8], in test [9] and in test [10] was inactive.

Turning to `CCOP(=O)(OCC)Oc1cc(C)nc(C(C)C)n1`, the result in [1], in test [2], in [3], in test [4], in test [6] and in [7] was inactive. In addition, the result in test [8], in test [9] and in [10] was inactive. In addition, in test [5], the AC50 is 20 µM (active).

For the compound `CN(C)C(=O)Nc1cccc(C(F)(F)F)c1`, the result in test [1], in test [2], in test [3], in [4], in test [5] and in test [6] was inactive. Besides, the result in test [7], in test [8], in test [9] and in test [10] was inactive.

In the case of `CC(C)=CC1C(C(=O)OCN2C(=O)C3=C(CCCC3)C2=O)C1(C)C` (stereo not given), the outcome in test [1], in [2], in test [3], in test [4], in test [5] and in test [6] was inactive. The result in test [8], in test [9] and in test [10] was inactive. The concentration at half-maximal activity (AC50) in test [7] is 20 µM (active).

For the compound `CSC1=N[C@@](C)(c2ccccc2)C(=O)N1Nc1ccccc1`, the result in test [1], in [2], in test [3], in [4], in [5] and in [6] was inactive. Moreover, the outcome in test [8], in test [9] and in test [10] was inactive. The AC50 in test [7] is 11.5 µM (active).

In the case of `CCCCOC(=O)c1ccccc1C(=O)O`, the outcome in test [1], in [2], in test [3], in test [4], in test [5] and in test [6] was inactive. Besides, the outcome in [7], in test [8], in [9] and in [10] was inactive.

`COP(=O)(OC)C(O)C(Cl)(Cl)Cl` (stereo not given): the outcome in test [1], in [2], in [3], in test [4], in test [5] and in test [6] was inactive. The outcome in [8], in [9] and in [10] was inactive. For the same compound, in [7], the AC50 was 20 µM (active).

`CCOP(=S)(OCC)SCCSCC`: the outcome in [1], in test [2], in [3], in test [4], in [5] and in test [6] was inactive. Besides, the outcome in test [7], in [8], in [9] and in test [10] was inactive.

With `CCOP(=S)(OCC)Oc1cc(C)nc(C(C)C)n1`, the result in [1], in test [2], in test [3], in test [4], in test [5] and in test [6] was inactive. The result in test [8], in [9] and in test [10] was inactive. Besides, the concentration at half-maximal activity (AC50) in test [7] was 14.3 µM (active).

`CCOP(=S)(OCC)Oc1ccc2c(C)c(Cl)c(=O)oc2c1`: the outcome in [1], in test [2], in test [3], in test [4], in test [5] and in test [6] was inactive. Moreover, the outcome in test [8], in test [9] and in test [10] was inactive. Besides, in test [7], the half-maximal activity concentration (AC50) was 20 µM (active).

Values taken from PubChem BioAssay (EPA / NIEHS).
